Source: PubChem
This is a sample that favours compounds with a hit; in the whole collection about 4.7% have one here.
tim10-1 inh = growth inhibitors of tim10-1 mutant yeast, primary screen, luminescence, uHTS; S. cerevisiae tim10-1 ts strain growth, BacTiter-Glo, 24 h; inhibition, % at 20 µM; 2.2% of 330,000 active; AID 463190, 2010;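 active = inhibition of at least 40%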;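 note: mutant grown at 25 °C; 0% = DMSO wells with yeast and 100% = wells holding no yeast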
EBI2 antag = EBI2 receptor antagonists, beta-arrestin recruitment, primary screen, cell-based, luminescence, 7a,25-OHC stimulation, uHTS. 0.81% of 360,000 active. 7a,25-OHC stimulated. inhibition, % at 5 µM. G-protein coupled receptor 183 (Homo sapiens), P32249; in the data active = inhibition above about 38%;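 note: enzyme fragment complementation signal reports receptor beta-arrestin coupling in cells; 0% = agonist plus DMSO wells and 100% = wells without agonist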
Target sequence (P32249 whole entry, looked up, the tested form may be a part): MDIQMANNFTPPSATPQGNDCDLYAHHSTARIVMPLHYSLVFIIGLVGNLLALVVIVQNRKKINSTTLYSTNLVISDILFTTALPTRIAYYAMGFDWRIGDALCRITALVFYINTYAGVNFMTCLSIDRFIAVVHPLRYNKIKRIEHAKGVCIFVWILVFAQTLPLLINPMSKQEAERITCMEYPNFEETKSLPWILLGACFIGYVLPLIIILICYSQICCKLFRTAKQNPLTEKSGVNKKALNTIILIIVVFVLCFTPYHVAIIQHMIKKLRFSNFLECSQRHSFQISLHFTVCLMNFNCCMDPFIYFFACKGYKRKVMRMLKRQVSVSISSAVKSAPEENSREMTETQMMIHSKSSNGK
PfHsp90 yeast 2 = growth inhibition of PfHsp90-expressing yeast, primary screen, antimalarial PfHsp90 inhibitor project, S. cerevisiae, BacTiter-Glo luminescence, single point, set 2. BacTiter-Glo ATP, 48 h; yeast lacking PDR1 and PDR3 efflux regulators. inhibition, % at 9.4 µM. 0.32% of 310,000 active;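 active = every replicate shows inhibition above about 80%, whatever the replicate mean, limit read from the data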;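 note: 0% = DMSO neutral controls and 100% = 20 µM radicicol positive controls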
SKKanGAS inh = S. pyogenes SKKanGAS growth inhibitors in kanamycin, primary screen, streptokinase expression inhibitor project, SKKanGAS strain, BacTiter-Glo luminescence; 6 h; inhibition, % at 7.5 µM; 1.3% of 300,000 active;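 active = mean replicate score, as percent of positive control median, at least 50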;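 note: strain carries kanamycin resistance gene driven by streptokinase promoter and grows in 40 µg/ml kanamycin; loss of luminescence reflects streptokinase promoter inhibition or plain growth inhibition; 0% = median of DMSO wells and 100% = positive control at its reference dose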
tim23-1 inh = growth inhibitors of tim23-1 mutant yeast, primary screen, luminescence, uHTS | S. cerevisiae tim23-1 growth, BacTiter-Glo luminescence, 24 h | 1.3% of 330,000 active | inhibition, % at 20 µM;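 active = growth inhibition of the mutant yeast at or above 50%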;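 note: temperature-sensitive mutant grown at 25 °C; plate controls were DMSO-treated mutant yeast for no effect and medium wells lacking yeast for full effect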
TIM10 inh = growth inhibitors of isogenic TIM10 control yeast, primary screen, counter-screen for tim10-1 yeast inhibitor project, luminescence, uHTS; S. cerevisiae TIM10 strain growth, BacTiter-Glo luminescence, 24 h; inhibition, % at 10 µM; 1.4% of 330,000 active;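 active = inhibition of 40% or more at the single tested concentration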;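 note: wild-type TIM10 isogenic control strain grown at permissive 25 °C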
tim10-1 confirm = growth inhibitors of tim10-1 mutant yeast, confirmation, single concentration, luminescence, S. cerevisiae. shares compounds with tim10-1 inh. S. cerevisiae tim10-1 ts strain growth, BacTiter-Glo, 24 h. inhibition, % at 20 µM. 56% of 7,400 active;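 active = inhibition of yeast growth at or above a set limit in either of two repeat tests at 20 µM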;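 note: tim10-1 mutant grown at permissive 25 °C to find synthetic lethal compounds; 0% = DMSO yeast wells and 100% = medium wells without yeast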
* hit, by the source's call.

Screening CC(C)(C)CC(C)(C)c1ccc(OCCOCC[N+](C)(C)Cc2ccccc2)cc1 returned tim10-1 inh 42*, EBI2 antag 3, PfHsp90 yeast 2 -41, tim23-1 inh 28, TIM10 inh 14 and tim10-1 confirm -9.
Screening Cc1cc(O)c(Sc2ncn[nH]2)cc1NS(=O)(=O)c1ccc(Cl)cc1 returned tim10-1 inh -6, EBI2 antag -15, tim23-1 inh 4 and TIM10 inh 8.
`Cc1cc(C)n(C(=O)/C(C#N)=N/Nc2cc(Cl)cc(Cl)c2)n1` gave tim10-1 inh 47*, EBI2 antag -4, PfHsp90 yeast 2 -57, SKKanGAS inh 90*, tim23-1 inh 29, TIM10 inh 33 and tim10-1 confirm 56*.
For O=C(/C=C/c1cccs1)Nc1cccc(NC(=O)/C=C/c2cccs2)n1 the results were tim10-1 inh 40*, EBI2 antag 12, PfHsp90 yeast 2 -16, SKKanGAS inh 40, tim23-1 inh 35, TIM10 inh 31 and tim10-1 confirm 11.
For CCOc1ccc(C(=O)CCC(=O)NCC(=O)Nc2c(C)cccc2C)cc1 the results were tim10-1 inh -1, EBI2 antag 7, PfHsp90 yeast 2 -5, tim23-1 inh -8 and TIM10 inh -1.
CCCc1nn(C)c2c1C(c1cccnc1)C(C#N)=C(N)O2 (centres undefined) was read as tim10-1 inh 41*, EBI2 antag -4, PfHsp90 yeast 2 16, SKKanGAS inh -3, tim23-1 inh 29, TIM10 inh 3 and tim10-1 confirm 27.
`Cc1ccccc1CSCCNC(=O)c1ccccc1` gave tim10-1 inh 18, EBI2 antag -8, PfHsp90 yeast 2 -9, SKKanGAS inh -3, tim23-1 inh 9 and TIM10 inh -14.
Cc1ccc(C2CC(=O)c3cnc(N4CCN(c5ccccc5)CC4)nc3C2)cc1 (centres undefined) was read as tim10-1 inh 20, EBI2 antag 31, PfHsp90 yeast 2 -26, SKKanGAS inh 35, tim23-1 inh 13 and TIM10 inh -1.
For COc1cccc(NC(=S)N/N=C2/CCCCc3ccccc32)c1 the results were EBI2 antag 22, PfHsp90 yeast 2 -8 and SKKanGAS inh -32.
Screening CCOC(=O)/C(=N/Nc1ccccc1)c1csc(Nc2ccccc2)n1 returned tim10-1 inh 48*, EBI2 antag -3, PfHsp90 yeast 2 1, SKKanGAS inh 91*, tim23-1 inh 38, TIM10 inh 34 and tim10-1 confirm 19.
For COc1ccccc1N1CCN(C(=O)c2oc3cc(C)cc(C)c3c2C)CC1 the results were tim10-1 inh 45*, EBI2 antag 19, PfHsp90 yeast 2 -6, SKKanGAS inh 10, tim23-1 inh 30, TIM10 inh 28 and tim10-1 confirm 28.
CC1(C)C(=O)Nc2ccccc2N1C(=O)COC(=O)COc1ccc(C#N)cc1 was read as tim10-1 inh -20, EBI2 antag -12, PfHsp90 yeast 2 4, SKKanGAS inh 4, tim23-1 inh 11 and TIM10 inh -13.
COc1ccc(N(C)S(=O)(=O)c2cccc(C(=O)Nc3nc4ccccc4[nH]3)c2)cc1 was read as tim10-1 inh 41*, EBI2 antag 11, PfHsp90 yeast 2 0, SKKanGAS inh 24, tim23-1 inh 35, TIM10 inh 38 and tim10-1 confirm 27.
Screening O=C(CNc1cccc2ccccc12)N/N=C/C(Br)=C/c1ccccc1 returned tim10-1 inh 41*, EBI2 antag 3, PfHsp90 yeast 2 2, SKKanGAS inh -9, tim23-1 inh 48, TIM10 inh 36 and tim10-1 confirm 31*.
